As usually defined, the Inhibition is the change of the read-out against control, counted positive when it falls.

Measured potencies and affinities stand elsewhere.

One test deals with Staphylococcus aureus. The note with it: Concentration 32 ug.mL-1;; ASSAY_TEST Inhibition of Bacterial Growth; detection method Absorption (OD600); MEDIA CAMHB; plate type 384well; NBS; CORNING #3640; time 18 hr.
For the next test, the system named is Escherichia coli. To be noted: Concentration 32 ug.mL-1;; ASSAY_TEST Inhibition of Bacterial Growth; detection method Absorption (OD600); MEDIA CAMHB; plate type 384well; NBS; CORNING #3640; time 18 hr.

`Cc1ccc(NC(=O)Cn2nc3ccc(SC(C)C)nn3c2=O)c(C)c1`: the Inhibition with Staphylococcus aureus is given as -3.52%; in the test with Escherichia coli it was 4.56%.
As for `Cc1c(Cl)cccc1-n1ccn2c(=O)n(Cc3c(F)cccc3Cl)nc2c1=O`, the Inhibition in the test on Staphylococcus aureus was -0.05%; in the test on Escherichia coli it was -8.85%.
As to `CSc1ccc(CNC(=O)Cn2nc3c(N4CC(C)CC(C)C4)nccn3c2=O)cc1` (stereo not drawn), the Inhibition stood at 11.21% in the test with Staphylococcus aureus and 0.68% in the test with Escherichia coli.
With `CSc1cccc(NC(=O)Cn2nc3ccc(-c4ccccc4)nn3c2=O)c1`, the Inhibition is reported as -12.73% in the test with Staphylococcus aureus and -15.49% in the test with Escherichia coli.
For `CCc1nnc2c(SCC(=O)Nc3ccc4c(c3)OCCO4)nc3ccccc3n12` the same measures were -7.96% and 3.84%.
On the same counts, the results for `Cc1ccc(-c2cc3c4nn(CC(=O)NCc5ccc(Cl)cc5)c(=O)n4ccn3n2)cc1C` are 6.87% and 6.43%.
`C=Cc1ccc(Cn2nc3c(=O)n(-c4cccc(Cl)c4C)ccn3c2=O)cc1`: the Inhibition is on record as -2.71% with Staphylococcus aureus and -4.95% in the test with Escherichia coli.
On the same counts, the results for `CCOc1ccc(-n2ccn3c(SCC(=O)c4ccc(OC)cc4)nnc3c2=O)cc1` are 15.17% and -3.52%.
As for `Cc1ccc(-c2ccc3nn(CC(=O)Nc4ccc(Cl)cc4)c(=O)n3n2)cc1C`, the values for the Inhibition with Staphylococcus aureus and with Escherichia coli were 7.83% and -3.03%, respectively.
On the same counts, the results for `CCc1nnc2c(S(=O)(=O)N(Cc3ccccc3Cl)c3ccccc3)cccn12` are 0.81% and -6.41%.
For `Cc1ccc(CSc2nnc3c(=O)n(-c4ccc(Br)cc4)ccn23)cc1` the same measures were 13.68% and -2.08%.
For `CCc1nnc2ccc(S(=O)(=O)N(Cc3ccccc3F)c3ccc(OC)cc3)cn12` the same measures were 11.76% and -5.17%.
For the compound `C=Cc1ccc(CN(c2cccc(Cl)c2)S(=O)(=O)c2cccn3c(C)nnc23)cc1`, the figures for the Inhibition in the test with Staphylococcus aureus and with Escherichia coli were -18.32% and -14.37%, respectively.
On the same counts, the results for `COc1cccc(-n2ccn3c(SCC(=O)c4c[nH]c5ccccc45)nnc3c2=O)c1` are 3.92% and -5.66%.
Regarding `CCc1ccc(N(Cc2ccc(Cl)cc2)S(=O)(=O)c2cccn3c(C)nnc23)cc1`, the Inhibition with Staphylococcus aureus was 0.63%; in the test with Escherichia coli it was -8.46%.
On the same counts, the results for `O=c1n(Cc2cccc(Br)c2)nc2ccc(-c3ccccc3)nn12` are 4.53% and -3.48%.
On the same counts, the results for `Cc1ccccc1CN(c1ccc(Cl)cc1)S(=O)(=O)c1cccn2c(C)nnc12` are 11.54% and 1.89%.
Take `CCOC(=O)c1ccc(NC(=O)Cn2nc3c4cc(-c5ccc(Cl)cc5)nn4ccn3c2=O)cc1`: the Inhibition with Staphylococcus aureus is 1.13%; in the test with Escherichia coli, -5.39%.
On the same counts, the results for `Cc1cccc(CN(c2cc(C)cc(C)c2)S(=O)(=O)c2cccn3c(C)nnc23)c1` are 6.42% and -0.75%.
For the compound `O=C(CSc1nnc2ccc(C(=O)NCc3ccccc3)cn12)Nc1ccccc1Br`, the Inhibition is 7.29% in the test on Staphylococcus aureus and -1.34% in the test with Escherichia coli.
As for `CC1CCN(C(=O)Cn2nc3n(Cc4ccco4)c(=O)c4sccc4n3c2=O)CC1`, the Inhibition with Staphylococcus aureus is 1.87%; in the test on Escherichia coli, -2.27%.
Regarding `CCCCN(C)c1ccc2nnc(CCc3nc(-c4ccc(OCc5ccccc5)cc4)no3)n2n1`, the Inhibition is reported as -12.25% in the test on Staphylococcus aureus and -8.06% with Escherichia coli.
On the same counts, the results for `O=C(CSc1nnc2c(=O)n(-c3ccc(Br)cc3)ccn12)Nc1ccc(F)cc1` are 9.36% and -1.5%.
On the same counts, the results for `Cc1ccc(Oc2nccn3c(=O)n(CC(=O)Nc4ccc(Br)cc4)nc23)cc1` are 6.95% and -5.29%.
On to `Cc1ccc(Oc2nccn3c(=O)n(CC(=O)Nc4ccccc4F)nc23)cc1`, for which the Inhibition in the test with Staphylococcus aureus was 4.19%; with Escherichia coli it was -1.2%.
For `CCCCn1c(=O)c2sccc2n2c(=O)n(CC(=O)c3cccc(OC)c3)nc12` the same measures were 9.41% and 0.65%.
`COc1ccccc1-n1ccn2c(SCc3ccc(C)cc3)nnc2c1=O`: the Inhibition is listed as 4.53% with Staphylococcus aureus and -10.18% in the test on Escherichia coli.
Regarding `COc1ccccc1N1CCN(C(=O)Cn2nc3c(Sc4cccc(C)c4)nccn3c2=O)CC1`, the Inhibition in the test on Staphylococcus aureus is reported as 5.8%; in the test with Escherichia coli it was -4.78%.
As for `CC(C)CCNC(=O)CSc1nnc2c(=O)n(-c3ccc(F)cc3)ccn12`, the values for the Inhibition with Staphylococcus aureus and in the test with Escherichia coli were 8.18% and -2.32%, respectively.
For `Cc1ccc(NC(=O)Cn2c(=O)c3nnc(C)n3c3ccccc32)cc1C` the same measures were 17.12% and 0.02%.
Take `Cc1nnc2c(=O)n(CC(=O)Nc3ccccc3F)c3ccccc3n12`: the Inhibition was -11.2% in the test on Staphylococcus aureus and 1.77% with Escherichia coli.
With `Cc1oc(-c2ccc(OC(C)C)cc2)nc1CSc1nc2ccccc2n2c(C(C)C)nnc12`, the Inhibition with Staphylococcus aureus was -4.43%; in the test with Escherichia coli it was -16.17%.
On to `CCCNC(=O)Cn1nc2nc(Nc3ccc(F)cc3)ccn2c1=O`, for which the Inhibition with Staphylococcus aureus is 8.25%; with Escherichia coli, -13.63%.
For `Cc1cccc(N(C)C(=O)Cn2nc3cc(C)nc(Nc4ccc(F)c(C)c4)n3c2=O)c1` the same measures were 1.96% and -7.99%.
For `COc1ccc(-c2cc3c4nn(CC(=O)Nc5cc(Cl)ccc5C)c(=O)n4ccn3n2)cc1` the same measures were 5.04% and 1.53%.
On to `O=C(Cn1nc2ccc(SCc3ccc(Cl)cc3)nn2c1=O)Nc1ccc2c(c1)OCO2`, for which the Inhibition was 9.4% in the test with Staphylococcus aureus and -2.43% in the test with Escherichia coli.
For `O=C(CSc1nnc2c(=O)n(-c3ccccc3)ccn12)Nc1cccc(Cl)c1` the same measures were 1.05% and -12.66%.
`COc1ccc(-c2cc3c4nn(CC(=O)Nc5cc(OC)cc(OC)c5)c(=O)n4ccn3n2)cc1`: the Inhibition is -11.7% with Staphylococcus aureus and -10.82% with Escherichia coli.
Regarding `CSc1cccc(NC(=O)Cn2c(=O)c3nnc(C)n3c3ccccc32)c1`, the results for the Inhibition with Staphylococcus aureus and with Escherichia coli were -2.91% and 2.47%, respectively.
For the compound `Cc1nnc2ccc(S(=O)(=O)N(Cc3cccc(F)c3)c3ccc(F)cc3)cn12`, the Inhibition is listed as -0.57% with Staphylococcus aureus and -11.39% with Escherichia coli.
Turning to `C=Cc1ccc(CN(c2cccc(F)c2)S(=O)(=O)c2ccc3nnc(C)n3c2)cc1`, the Inhibition in the test with Staphylococcus aureus was 2.75%; in the test with Escherichia coli, -8.1%.
For `Cc1ccc(NC(=O)Cn2nc3ccc(SC4CCCCC4)nn3c2=O)c(Cl)c1` the same measures were -1.24% and -5.46%.
On the same counts, the results for `Cc1ccc(-c2ccc3nn(CC(=O)NC4CCCCC4)c(=O)n3n2)cc1C` are 8.8% and 0.07%.
For `COc1cccc(-n2ccn3c(SCC(=O)c4ccc(Br)cc4)nnc3c2=O)c1`, the figures for the Inhibition with Staphylococcus aureus and in the test on Escherichia coli were 12.63% and 0.58%, respectively.
For `CCOc1ccc(NC(=O)Cn2nc3c(N4CCCC(C)C4)nccn3c2=O)cc1` (stereo not drawn) the same measures were 4.96% and -4.53%.
On the same counts, the results for `Cc1oc(-c2cccc(Cl)c2)nc1CSc1nc2ccccc2n2c(C)nnc12` are 0.94% and 1.96%.
For `CCCCn1c(=O)c2sccc2n2c(=O)n(CC(=O)c3ccc(OC)c(OC)c3)nc12` the same measures were 13.6% and 0.21%.
As for `COc1ccc(NC(=O)Cn2nc3c(Oc4cccc(F)c4)nccn3c2=O)cc1`, the Inhibition with Staphylococcus aureus is -3.6%; in the test on Escherichia coli, -10.71%.
Regarding `Cc1ccc(Sc2nccn3c(=O)n(CC(=O)Nc4ccc(F)c(Cl)c4)nc23)c(C)c1`, the Inhibition with Staphylococcus aureus was -12.28%; in the test with Escherichia coli, -15.97%.

Source of the values: ChEMBL document CHEMBL4513146, “CO-ADD screening of Karazin Kharkiv National University (Ukraine) compounds”.
